{"source": "PubChem BioAssay (EPA / NIEHS)", "note": "Calls of active or inactive are those of the source. Rule for the calls: active = hit-call score of the fitted dose curve at least 0.9, where 1 is the maximum; inactive = score below 0.9.", "data": [{"assay": "APR_HepG2_CellLoss_1hr: Apredica 1-hour HepG2 Assay for Cell Loss (AID 2282668);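 note: curves fitted both ways against DMSO so gain or loss of cells counts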", "conditions": "high-content imaging", "summary_of_the_method": "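HepG2 cells were treated for 1 h with compound at 0.39–200 uM, in duplicate, in 0.5% DMSO. After formaldehyde fixation, Hoechst 33342-stained nuclei were imaged on an ArrayScan to count cells. Data were fitted bidirectionally versus DMSO.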", "values": [{"compound": "N#CC(CCc1ccc(Cl)cc1)(Cn1cncn1)c1ccccc1", "note": "(stereo not drawn)", "outcome": "inactive"}, {"compound": "CO/C=C(/C(=O)OC)c1ccccc1Oc1cc(Oc2ccccc2C#N)ncn1", "outcome": "inactive"}, {"compound": "CON(C)C(=O)Nc1ccc(Cl)c(Cl)c1", "outcome": "inactive"}, {"compound": "CCON=C(CC)C1=C(O)CC(c2c(C)cc(C)cc2C)CC1=O", "note": "(stereo not drawn)", "outcome": "inactive"}, {"compound": "CCCCC(CC)COC(=O)c1ccccc1C(=O)OCC(CC)CCCC", "note": "(stereo not drawn)", "outcome": "inactive"}, {"compound": "COc1ccc(C(c2ccc(OC)cc2)C(Cl)(Cl)Cl)cc1", "outcome": "inactive"}, {"compound": "CCCCNC(=O)n1c(NC(=O)OC)nc2ccccc21", "outcome": "inactive"}, {"compound": "C=CC1(C)OC(=O)N(c2cc(Cl)cc(Cl)c2)C1=O", "note": "(stereo not drawn)", "outcome": "inactive"}, {"compound": "CC1=C(C(=O)Nc2ccccc2)SCCO1", "outcome": "inactive"}, {"compound": "COc1nc(C)nc(NC(=O)NS(=O)(=O)c2ccccc2CCC(F)(F)F)n1", "outcome": "inactive"}, {"compound": "N#Cc1cc(Br)c(O)c(Br)c1", "outcome": "inactive"}, {"compound": "CS/C(C)=N/OC(=O)N(C)SN(C)C(=O)O/N=C(\\C)SC", "AC50": "45.7 µM (active)"}, {"compound": "CNC(=O)ON=CC(C)(C)SC", "outcome": "inactive"}, {"compound": "Fc1ccc(Oc2ccnc3cc(Cl)cc(Cl)c23)cc1", "outcome": "inactive"}, {"compound": "O=C(Nc1ccccc1)Nc1ccnc(Cl)c1", "outcome": "inactive"}, {"compound": "CCOC(=O)CC(SP(=S)(OC)OC)C(=O)OCC", "note": "(stereo not drawn)", "outcome": "inactive"}, {"compound": "CC(C)C1(C)N=C(c2nc3ccccc3cc2C(=O)O)NC1=O", "note": "(stereo not drawn)", "outcome": "inactive"}, {"compound": "CC(Oc1ccc(Cl)cc1Cl)C(=O)O", "note": "(stereo not drawn)", "outcome": "inactive"}, {"compound": "O=C(O)COc1nc(Cl)c(Cl)cc1Cl", "outcome": "inactive"}, {"compound": "CCCN(CCC)c1c([N+](=O)[O-])cc(S(N)(=O)=O)cc1[N+](=O)[O-]", "AC50": "66.6 µM (active)"}, {"compound": "O=C(O)c1nc(Cl)ccc1Cl", "outcome": "inactive"}, {"compound": "C=CCC1=C(C)[C@@H](OC(=O)[C@@H]2[C@@H](C=C(C)C)C2(C)C)CC1=O", "outcome": "inactive"}, {"compound": "CCc1nn(C)c(C(=O)NCc2ccc(C(C)(C)C)cc2)c1Cl", "outcome": "inactive"}, {"compound": "Cc1c(F)c(F)c(COC(=O)C2C(/C=C(\\Cl)C(F)(F)F)C2(C)C)c(F)c1F", "note": "(stereo not drawn)", "outcome": "inactive"}, {"compound": "N#Cc1nn(-c2c(Cl)cc(C(F)(F)F)cc2Cl)c(N)c1S(=O)C(F)(F)F", "note": "(stereo not drawn)", "outcome": "inactive"}, {"compound": "C#CCOS(=O)OC1CCCCC1Oc1ccc(C(C)(C)C)cc1", "note": "(stereo not drawn)", "outcome": "inactive"}]}, {"assay": "APR_HepG2_MicrotubuleCSK_1hr: Apredica 1-hour HepG2 Assay for Microtubule CSK Stabilty (AID 2282669)", "conditions": "HepG2 microtubule cytoskeleton imaging, actives raise or lower the signal", "summary_of_the_method": "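HepG2 cells exposed 1 h to 0.39–200 uM compound (0.5% DMSO, duplicates), then formaldehyde-fixed, permeabilized and immunostained for alpha-tubulin with Hoechst nuclei. Imaged by ArrayScan high-content analysis; bidirectional fit versus DMSO.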", "values": [{"compound": "N#CC(CCc1ccc(Cl)cc1)(Cn1cncn1)c1ccccc1", "note": "(stereo not drawn)", "outcome": "inactive"}, {"compound": "CO/C=C(/C(=O)OC)c1ccccc1Oc1cc(Oc2ccccc2C#N)ncn1", "outcome": "inactive"}, {"compound": "CON(C)C(=O)Nc1ccc(Cl)c(Cl)c1", "outcome": "inactive"}, {"compound": "CCON=C(CC)C1=C(O)CC(c2c(C)cc(C)cc2C)CC1=O", "note": "(stereo not drawn)", "outcome": "inactive"}, {"compound": "CCCCC(CC)COC(=O)c1ccccc1C(=O)OCC(CC)CCCC", "note": "(stereo not drawn)", "outcome": "inactive"}, {"compound": "COc1ccc(C(c2ccc(OC)cc2)C(Cl)(Cl)Cl)cc1", "outcome": "inactive"}, {"compound": "CCCCNC(=O)n1c(NC(=O)OC)nc2ccccc21", "outcome": "inactive"}, {"compound": "C=CC1(C)OC(=O)N(c2cc(Cl)cc(Cl)c2)C1=O", "note": "(stereo not drawn)", "outcome": "inactive"}, {"compound": "CC1=C(C(=O)Nc2ccccc2)SCCO1", "outcome": "inactive"}, {"compound": "COc1nc(C)nc(NC(=O)NS(=O)(=O)c2ccccc2CCC(F)(F)F)n1", "outcome": "inactive"}, {"compound": "N#Cc1cc(Br)c(O)c(Br)c1", "outcome": "inactive"}, {"compound": "CS/C(C)=N/OC(=O)N(C)SN(C)C(=O)O/N=C(\\C)SC", "outcome": "inactive"}, {"compound": "CNC(=O)ON=CC(C)(C)SC", "outcome": "inactive"}, {"compound": "Fc1ccc(Oc2ccnc3cc(Cl)cc(Cl)c23)cc1", "outcome": "inactive"}, {"compound": "O=C(Nc1ccccc1)Nc1ccnc(Cl)c1", "outcome": "inactive"}, {"compound": "CCOC(=O)CC(SP(=S)(OC)OC)C(=O)OCC", "note": "(stereo not drawn)", "outcome": "inactive"}, {"compound": "CC(C)C1(C)N=C(c2nc3ccccc3cc2C(=O)O)NC1=O", "note": "(stereo not drawn)", "outcome": "inactive"}, {"compound": "CC(Oc1ccc(Cl)cc1Cl)C(=O)O", "note": "(stereo not drawn)", "outcome": "inactive"}, {"compound": "O=C(O)COc1nc(Cl)c(Cl)cc1Cl", "outcome": "inactive"}, {"compound": "CCCN(CCC)c1c([N+](=O)[O-])cc(S(N)(=O)=O)cc1[N+](=O)[O-]", "outcome": "inactive"}, {"compound": "O=C(O)c1nc(Cl)ccc1Cl", "outcome": "inactive"}, {"compound": "C=CCC1=C(C)[C@@H](OC(=O)[C@@H]2[C@@H](C=C(C)C)C2(C)C)CC1=O", "outcome": "inactive"}, {"compound": "CCc1nn(C)c(C(=O)NCc2ccc(C(C)(C)C)cc2)c1Cl", "outcome": "inactive"}, {"compound": "Cc1c(F)c(F)c(COC(=O)C2C(/C=C(\\Cl)C(F)(F)F)C2(C)C)c(F)c1F", "note": "(stereo not drawn)", "outcome": "inactive"}, {"compound": "N#Cc1nn(-c2c(Cl)cc(C(F)(F)F)cc2Cl)c(N)c1S(=O)C(F)(F)F", "note": "(stereo not drawn)", "outcome": "inactive"}, {"compound": "C#CCOS(=O)OC1CCCCC1Oc1ccc(C(C)(C)C)cc1", "note": "(stereo not drawn)", "outcome": "inactive"}]}, {"assay": "APR_HepG2_NuclearSize_1hr: Apredica 1-hour HepG2 Assay for Nuclear Size (AID 2282670)", "conditions": "high-content imaging, actives raise or lower the signal", "summary_of_the_method": "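HepG2 cells dosed 1 hr with 0.39–200 uM compound (0.5% DMSO), formaldehyde-fixed, Hoechst 33342-stained and imaged at 20x; nuclear diameter from nuclear stain, fitted bidirectionally against DMSO.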", "values": [{"compound": "N#CC(CCc1ccc(Cl)cc1)(Cn1cncn1)c1ccccc1", "note": "(stereo not drawn)", "outcome": "inactive"}, {"compound": "CO/C=C(/C(=O)OC)c1ccccc1Oc1cc(Oc2ccccc2C#N)ncn1", "outcome": "inactive"}, {"compound": "CON(C)C(=O)Nc1ccc(Cl)c(Cl)c1", "outcome": "inactive"}, {"compound": "CCON=C(CC)C1=C(O)CC(c2c(C)cc(C)cc2C)CC1=O", "note": "(stereo not drawn)", "outcome": "inactive"}, {"compound": "CCCCC(CC)COC(=O)c1ccccc1C(=O)OCC(CC)CCCC", "note": "(stereo not drawn)", "outcome": "inactive"}, {"compound": "COc1ccc(C(c2ccc(OC)cc2)C(Cl)(Cl)Cl)cc1", "outcome": "inactive"}, {"compound": "CCCCNC(=O)n1c(NC(=O)OC)nc2ccccc21", "outcome": "inactive"}, {"compound": "C=CC1(C)OC(=O)N(c2cc(Cl)cc(Cl)c2)C1=O", "note": "(stereo not drawn)", "outcome": "inactive"}, {"compound": "CC1=C(C(=O)Nc2ccccc2)SCCO1", "outcome": "inactive"}, {"compound": "COc1nc(C)nc(NC(=O)NS(=O)(=O)c2ccccc2CCC(F)(F)F)n1", "outcome": "inactive"}, {"compound": "N#Cc1cc(Br)c(O)c(Br)c1", "outcome": "inactive"}, {"compound": "CS/C(C)=N/OC(=O)N(C)SN(C)C(=O)O/N=C(\\C)SC", "outcome": "inactive"}, {"compound": "CNC(=O)ON=CC(C)(C)SC", "outcome": "inactive"}, {"compound": "Fc1ccc(Oc2ccnc3cc(Cl)cc(Cl)c23)cc1", "outcome": "inactive"}, {"compound": "O=C(Nc1ccccc1)Nc1ccnc(Cl)c1", "outcome": "inactive"}, {"compound": "CCOC(=O)CC(SP(=S)(OC)OC)C(=O)OCC", "note": "(stereo not drawn)", "outcome": "inactive"}, {"compound": "CC(C)C1(C)N=C(c2nc3ccccc3cc2C(=O)O)NC1=O", "note": "(stereo not drawn)", "outcome": "inactive"}, {"compound": "CC(Oc1ccc(Cl)cc1Cl)C(=O)O", "note": "(stereo not drawn)", "outcome": "inactive"}, {"compound": "O=C(O)COc1nc(Cl)c(Cl)cc1Cl", "outcome": "inactive"}, {"compound": "CCCN(CCC)c1c([N+](=O)[O-])cc(S(N)(=O)=O)cc1[N+](=O)[O-]", "AC50": "61.6 µM (active)"}, {"compound": "O=C(O)c1nc(Cl)ccc1Cl", "outcome": "inactive"}, {"compound": "C=CCC1=C(C)[C@@H](OC(=O)[C@@H]2[C@@H](C=C(C)C)C2(C)C)CC1=O", "outcome": "inactive"}, {"compound": "CCc1nn(C)c(C(=O)NCc2ccc(C(C)(C)C)cc2)c1Cl", "outcome": "inactive"}, {"compound": "Cc1c(F)c(F)c(COC(=O)C2C(/C=C(\\Cl)C(F)(F)F)C2(C)C)c(F)c1F", "note": "(stereo not drawn)", "outcome": "inactive"}, {"compound": "N#Cc1nn(-c2c(Cl)cc(C(F)(F)F)cc2Cl)c(N)c1S(=O)C(F)(F)F", "note": "(stereo not drawn)", "outcome": "inactive"}, {"compound": "C#CCOS(=O)OC1CCCCC1Oc1ccc(C(C)(C)C)cc1", "note": "(stereo not drawn)", "outcome": "inactive"}]}]}
